# From PubChem BioAssay (EPA / NIEHS)
# Where “and” joins values, the source holds several entries; their conditions need not be identical. Identical values can stand only once. Some compounds were tested as several samples or in several runs, with calls that do not always agree. Calls of active or inactive are those of the source. How the source made its calls: active means hit-call score of the fitted dose curve at least 0.9, where 1 is the maximum; inactive means score below 0.9.
# Experiments:
# [1] = ATG_ISRE_CIS: Attagene CIS-FACTORIAL HepG2 Assay for human Interferon Regulatory Factor 1 (IRF1) binding to an Interferon-Stimulated Response Element (ISRE) (AID 2282948); details: HepG2 ISRE cis-reporter (Attagene), mRNA transcription readout; actives raise or lower the signal
# Procedure, shortened: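 Multiplexed mRNA reporter readout in human liver HepG2 cells: cis-element-driven reporters transfected, compound added for 24 h, transcripts amplified, fluorescently labelled and sized by capillary electrophoresis; curve fitting bidirectional against DMSO.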
# [2] = ATG_M_06_CIS: Attagene CIS-FACTORIAL HepG2 Assay for M06 Transcription Factor (Internal Marker) (AID 2282950); details: HepG2 Attagene CIS-FACTORIAL M06 internal marker reporter; actives raise or lower the signal
# Procedure, shortened: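 Cells (HepG2, transiently carrying cis-driven reporter units) receive chemical for 24 h before RNA isolation. Reporter cDNA is PCR-amplified, FAM-labelled by primer extension, HpaI-digested and sized on a capillary analyser.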
# [3] = molecular target: Hypoxia-inducible factor 1-alpha (Homo sapiens) (UniProt Q16665); test: ATG_HIF1a_CIS: Attagene CIS-FACTORIAL HepG2 Assay for human Hypoxia Inducible Factor 1 (HIF1A) (AID 2282951); details: HepG2 Attagene cis-factorial HIF1a reporter transcription; actives raise or lower the signal
# Hypoxia-inducible factor 1-alpha (Homo sapiens), sequence (Q16665 whole entry, looked up): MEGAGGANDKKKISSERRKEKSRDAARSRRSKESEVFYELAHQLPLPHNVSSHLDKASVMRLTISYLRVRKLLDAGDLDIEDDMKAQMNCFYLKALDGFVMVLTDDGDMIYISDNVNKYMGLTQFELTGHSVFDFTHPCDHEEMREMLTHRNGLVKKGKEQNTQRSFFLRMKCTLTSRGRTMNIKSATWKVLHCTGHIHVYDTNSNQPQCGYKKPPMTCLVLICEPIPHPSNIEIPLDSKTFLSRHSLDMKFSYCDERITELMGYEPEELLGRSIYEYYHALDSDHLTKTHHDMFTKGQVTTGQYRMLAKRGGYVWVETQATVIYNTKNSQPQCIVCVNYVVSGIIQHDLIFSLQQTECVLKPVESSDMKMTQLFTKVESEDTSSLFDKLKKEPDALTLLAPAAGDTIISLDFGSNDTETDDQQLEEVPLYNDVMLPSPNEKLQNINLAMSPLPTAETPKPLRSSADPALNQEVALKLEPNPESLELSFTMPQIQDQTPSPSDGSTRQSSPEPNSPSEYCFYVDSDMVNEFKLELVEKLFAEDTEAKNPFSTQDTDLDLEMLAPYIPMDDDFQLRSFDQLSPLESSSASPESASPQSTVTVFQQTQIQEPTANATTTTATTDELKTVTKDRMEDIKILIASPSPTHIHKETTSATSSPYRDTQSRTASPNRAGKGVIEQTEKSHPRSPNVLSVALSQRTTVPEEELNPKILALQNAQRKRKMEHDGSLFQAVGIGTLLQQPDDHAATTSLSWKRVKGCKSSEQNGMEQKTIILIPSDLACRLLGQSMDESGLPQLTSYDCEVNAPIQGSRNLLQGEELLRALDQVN
# Procedure, shortened: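 Endogenous-TF cis reporter readout, human HepG2 cells, 24 h incubation; mRNA detected via RT-PCR and capillary electrophoresis fluorescence; DMSO-normalised bidirectional fitting.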
# [4] = molecular target: Hepatocyte nuclear factor 6 (Homo sapiens) (UniProt Q9UBC0); test: ATG_HNF6_CIS: Attagene CIS-FACTORIAL HepG2 Assay for human Hepatocyte Nuclear Factor 6 (HNF6) (AID 2282952); details: HepG2 Attagene cis-factorial HNF6 reporter transcription; actives raise or lower the signal
# Hepatocyte nuclear factor 6 (Homo sapiens), sequence (Q9UBC0 whole entry, looked up): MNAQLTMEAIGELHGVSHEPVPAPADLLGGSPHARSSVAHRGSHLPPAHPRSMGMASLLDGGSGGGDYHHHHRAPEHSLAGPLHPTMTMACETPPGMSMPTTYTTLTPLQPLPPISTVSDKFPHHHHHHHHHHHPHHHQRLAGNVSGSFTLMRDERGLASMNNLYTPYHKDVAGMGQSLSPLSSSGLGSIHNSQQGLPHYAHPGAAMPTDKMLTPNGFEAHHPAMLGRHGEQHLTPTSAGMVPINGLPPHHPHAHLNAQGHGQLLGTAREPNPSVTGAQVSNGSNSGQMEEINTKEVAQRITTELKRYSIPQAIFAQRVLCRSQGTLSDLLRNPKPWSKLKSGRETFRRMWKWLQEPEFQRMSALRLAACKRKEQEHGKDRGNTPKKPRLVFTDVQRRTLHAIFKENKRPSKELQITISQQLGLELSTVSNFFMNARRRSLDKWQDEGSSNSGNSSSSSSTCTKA
# Procedure, shortened: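 Endogenous transcription factor activity in human HepG2 liver cells was captured through cis-regulated reporter constructs. After 24 h treatment, reporter mRNA was measured by RT-PCR with capillary electrophoresis, and activity was fitted in both directions relative to DMSO.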
# [5] = molecular target: Heat shock factor protein 1 (Homo sapiens) (UniProt Q00613); test: ATG_HSE_CIS: Attagene CIS-FACTORIAL HepG2 Assay for human Heat Shock Transcription Factor 1 (HSE) (AID 2282953); details: HepG2 HSE cis-reporter, Attagene RNA transcription; actives raise or lower the signal
# Heat shock factor protein 1 (Homo sapiens), sequence (Q00613 whole entry, looked up): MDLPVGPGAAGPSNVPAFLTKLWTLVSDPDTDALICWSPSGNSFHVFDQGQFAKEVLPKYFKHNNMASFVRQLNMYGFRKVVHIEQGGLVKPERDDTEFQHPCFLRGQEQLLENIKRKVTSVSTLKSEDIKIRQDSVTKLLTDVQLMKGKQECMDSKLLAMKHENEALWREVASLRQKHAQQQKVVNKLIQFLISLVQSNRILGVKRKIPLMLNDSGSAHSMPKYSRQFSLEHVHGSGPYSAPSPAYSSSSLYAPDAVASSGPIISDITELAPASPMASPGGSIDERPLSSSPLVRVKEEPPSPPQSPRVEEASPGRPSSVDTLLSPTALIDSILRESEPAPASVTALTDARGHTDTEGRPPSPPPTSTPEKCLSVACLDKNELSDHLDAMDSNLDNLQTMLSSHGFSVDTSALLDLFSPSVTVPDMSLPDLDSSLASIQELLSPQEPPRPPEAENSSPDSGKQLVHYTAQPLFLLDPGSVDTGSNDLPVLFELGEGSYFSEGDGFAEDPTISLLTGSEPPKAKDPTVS
# Procedure, shortened: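 Liver-derived HepG2 cells carry transiently introduced multiple reporter units governed by cis promoters. Reporter RNA measured 24 h post-dose through reverse transcription, PCR amplification, fluorescent labelling and capillary electrophoresis, normalised to DMSO.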
# [6] = ATG_MRE_CIS: Attagene CIS-FACTORIAL HepG2 Assay for human Metal Responsive Element (MRE) (AID 2282954); details: HepG2 MRE cis-reporter transcription, Attagene multiplex; actives raise or lower the signal
# Procedure, shortened: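 RT-PCR/capillary electrophoresis readout of reporter mRNA, 24 h post-dosing, in HepG2 cells transfected with multiplexed cis-regulated reporter constructs. Gain or loss of signal fitted bidirectionally against DMSO baseline.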
# [7] = ATG_PBREM_CIS: Attagene CIS-FACTORIAL HepG2 Assay for human Phenobarbital-responsive Enhancer Module (PBREM) (AID 2282955); details: HepG2 PBREM cis-reporter, Attagene multiplexed transcription; actives raise or lower the signal
# Procedure, shortened: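 Readout: reporter mRNA, fluorescent RT-PCR fragments separated by capillary electrophoresis. System: HepG2 transiently transfected with cis-regulated reporter units. Exposure: 24 h. Analysis: bidirectional, DMSO baseline.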
# [8] = ATG_PXRE_CIS: Attagene CIS-FACTORIAL HepG2 Assay for human Pregnane X Receptor Element (PXRE) (AID 2282957); details: HepG2 Attagene CIS-FACTORIAL PXRE reporter, mRNA; actives raise or lower the signal
# Procedure, shortened: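 Endogenous transcription factor activity in HepG2 was gauged through induction of reporter mRNA driven by a cis-regulating promoter element, sampled 24 h post-treatment. Activity was fitted in both directions against DMSO negative control.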
# [9] = ATG_PPRE_CIS: Attagene CIS-FACTORIAL HepG2 Assay for human Peroxisome Proliferator-activated Response Element (PPRE) (AID 2282958); details: HepG2 PPRE cis-element reporter, Attagene transcription factor profiling; actives raise or lower the signal
# Procedure, shortened: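 After human HepG2 hepatoma cells were transiently transfected with cis-promoter reporter constructs, they were exposed to test chemicals for 24 hours. Reporter RNA was then reverse-transcribed, PCR-amplified, FAM-labeled, HpaI-digested and quantified by capillary electrophoresis.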
# [10] = ATG_RORE_CIS: Attagene CIS-FACTORIAL HepG2 Assay for human RAR-related Orphan Receptor Element (RORE) (AID 2282959); details: HepG2 Attagene cis-factorial RORE reporter, mRNA; actives raise or lower the signal
# Procedure, shortened: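 Measured here: transcript induction of a cis-regulated reporter in HepG2 cells transiently transfected via FuGene 6. After 24 h, RNA was processed by RT-PCR and fluorescent capillary electrophoresis; DMSO defined baseline activity.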
# [11] = ATG_Sox_CIS: Attagene CIS-FACTORIAL HepG2 Assay for human SRY-box transcription factor (SOX) (AID 2282960); details: HepG2 Attagene cis-factorial SOX reporter, mRNA; actives raise or lower the signal
# Procedure, shortened: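 Using transiently transfected HepG2 cells, reporter transcription driven by cis elements was assessed 24 h after dosing. Signal was fluorescence of capillary-separated RT-PCR products, with DMSO defining baseline activity.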
# [12] = molecular target: Transcription factor Sp1 (Homo sapiens) (UniProt P08047); test: ATG_Sp1_CIS: Attagene CIS-FACTORIAL HepG2 Assay for human Specificity Protein 1 (Sp1) (AID 2282961); details: HepG2 Sp1 cis-reporter transcription, actives raise or lower the signal
# Transcription factor Sp1 (Homo sapiens), sequence (P08047 whole entry, looked up): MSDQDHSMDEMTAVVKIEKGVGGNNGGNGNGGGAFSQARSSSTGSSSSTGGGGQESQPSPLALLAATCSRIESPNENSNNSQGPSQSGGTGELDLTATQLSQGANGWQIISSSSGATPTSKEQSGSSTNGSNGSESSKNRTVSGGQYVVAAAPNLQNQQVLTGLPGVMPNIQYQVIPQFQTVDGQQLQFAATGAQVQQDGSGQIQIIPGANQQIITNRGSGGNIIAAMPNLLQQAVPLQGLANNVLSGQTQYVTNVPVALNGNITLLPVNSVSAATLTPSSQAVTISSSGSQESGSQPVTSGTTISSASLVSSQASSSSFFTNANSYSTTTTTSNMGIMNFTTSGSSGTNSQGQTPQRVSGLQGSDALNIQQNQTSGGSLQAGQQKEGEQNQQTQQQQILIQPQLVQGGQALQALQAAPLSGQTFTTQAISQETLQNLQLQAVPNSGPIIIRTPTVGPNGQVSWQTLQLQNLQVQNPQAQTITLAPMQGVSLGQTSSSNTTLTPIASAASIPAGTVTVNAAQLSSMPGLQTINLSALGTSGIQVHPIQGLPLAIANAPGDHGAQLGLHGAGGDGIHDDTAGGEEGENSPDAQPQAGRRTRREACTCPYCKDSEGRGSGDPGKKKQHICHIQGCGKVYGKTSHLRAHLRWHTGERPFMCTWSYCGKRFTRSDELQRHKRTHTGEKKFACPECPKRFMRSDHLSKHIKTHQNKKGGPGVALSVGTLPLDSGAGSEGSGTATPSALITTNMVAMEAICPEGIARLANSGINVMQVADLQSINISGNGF
# Procedure, shortened: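 After transient transfection of HepG2 cells with cis-promoter reporter units and 24 h chemical treatment, reporter transcripts were quantified by RT-PCR and capillary electrophoresis fluorescence. Gain- and loss-of-signal fitted against DMSO.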
# [13] = ATG_SREBP_CIS: Attagene CIS-FACTORIAL HepG2 Assay for human Sterol Regulatory Element Binding (SREBP) (AID 2282962); details: HepG2 Attagene cis-factorial SREBP reporter, mRNA; actives raise or lower the signal
# Procedure, shortened: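 Endogenous factor activity is measured in HepG2 through multiplexed reporter units under cis-element control. Following a 24 h incubation, reporter transcripts are reverse-transcribed, PCR-amplified and sized by capillary electrophoresis; activity is fitted in both directions relative to DMSO.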
# [14] = molecular target: Signal transducer and activator of transcription 3 (Homo sapiens) (UniProt P40763); test: ATG_STAT3_CIS: Attagene CIS-FACTORIAL HepG2 Assay for human Signal Transducer and Activator of Transcription 3 (STAT3) (AID 2282963); details: HepG2, Attagene cis-factorial STAT3 reporter transcription; actives raise or lower the signal
# Signal transducer and activator of transcription 3 (Homo sapiens), sequence (P40763 whole entry, looked up, the tested form may be a part): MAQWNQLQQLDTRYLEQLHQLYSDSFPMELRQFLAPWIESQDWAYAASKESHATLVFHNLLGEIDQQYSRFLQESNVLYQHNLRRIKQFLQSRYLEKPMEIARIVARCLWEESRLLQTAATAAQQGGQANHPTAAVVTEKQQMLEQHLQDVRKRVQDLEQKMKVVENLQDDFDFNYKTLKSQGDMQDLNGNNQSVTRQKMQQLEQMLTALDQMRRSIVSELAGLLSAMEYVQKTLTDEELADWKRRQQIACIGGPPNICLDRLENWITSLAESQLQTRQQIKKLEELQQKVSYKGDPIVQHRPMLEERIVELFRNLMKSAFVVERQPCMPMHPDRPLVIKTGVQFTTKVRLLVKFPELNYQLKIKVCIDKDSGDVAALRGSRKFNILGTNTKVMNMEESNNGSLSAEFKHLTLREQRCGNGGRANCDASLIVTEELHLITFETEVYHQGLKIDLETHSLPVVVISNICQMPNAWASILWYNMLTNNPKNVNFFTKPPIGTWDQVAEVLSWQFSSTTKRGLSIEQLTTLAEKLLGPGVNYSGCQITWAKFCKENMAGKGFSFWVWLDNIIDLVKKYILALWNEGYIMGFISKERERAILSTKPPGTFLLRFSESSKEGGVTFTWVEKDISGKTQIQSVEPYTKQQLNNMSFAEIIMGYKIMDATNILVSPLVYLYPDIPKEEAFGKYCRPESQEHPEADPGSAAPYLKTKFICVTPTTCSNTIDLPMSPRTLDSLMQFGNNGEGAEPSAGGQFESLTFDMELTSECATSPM
# Procedure, shortened: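 Readout: fluorescent reporter mRNA fragments resolved by capillary electrophoresis. Setup: HepG2 transfected with MRTUs reporting endogenous transcription-factor activity, dosed 24 h. Gain or loss of signal fitted bidirectionally against DMSO control.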
# [15] = ATG_TA_CIS: Attagene CIS-FACTORIAL HepG2 Assay for human TA Basal Promoter (AID 2282964); details: HepG2 Attagene CIS-factorial TA basal promoter reporter; actives raise or lower the signal
# Procedure, shortened: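 Background internal-marker endpoint from a 52-component HepG2 cis-reporter panel. Cells treated 24 h; reporter transcripts quantified via RT-PCR and CE fluorescence against DMSO baseline.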
# [16] = ATG_TCF_b_cat_CIS: Attagene CIS-FACTORIAL HepG2 Assay for human T-Cell-Factor with beta-catenin (TCF/b-cat) (AID 2282965); details: HepG2 TCF/beta-catenin cis-reporter transcription, actives raise or lower the signal
# Procedure, shortened: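 HepG2, transient MRTU transfection, cis-element-driven reporters (endogenous TFs). 24 h compound exposure. Readout: reporter mRNA by RT-PCR + 6-FAM primer extension, HpaI digest, capillary electrophoresis. Gain/loss fit vs DMSO baseline.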
# [17] = ATG_GRE_CIS: Attagene CIS-FACTORIAL HepG2 Assay for human Glucocorticoid Response Elements (GRE) (AID 2282947); details: HepG2 GRE cis-reporter, Attagene multiplex mRNA; actives raise or lower the signal
# Procedure, shortened: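 Read-out: fluorescent reporter-transcript fragments separated by capillary electrophoresis after RT-PCR. Transiently transfected HepG2 cells carrying cis-element-driven reporter units were dosed for 24 h; gain or loss of signal fitted against DMSO control.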
# [18] = molecular target: Paired box protein Pax-6 (Homo sapiens) (UniProt P26367); test: ATG_Pax6_CIS: Attagene CIS-FACTORIAL HepG2 Assay for human Paired Box 6 (PAX6) (AID 2282956); details: HepG2 CIS-FACTORIAL PAX6 reporter transcription, RNA readout; actives raise or lower the signal
# Paired box protein Pax-6 (Homo sapiens), sequence (P26367 whole entry, looked up): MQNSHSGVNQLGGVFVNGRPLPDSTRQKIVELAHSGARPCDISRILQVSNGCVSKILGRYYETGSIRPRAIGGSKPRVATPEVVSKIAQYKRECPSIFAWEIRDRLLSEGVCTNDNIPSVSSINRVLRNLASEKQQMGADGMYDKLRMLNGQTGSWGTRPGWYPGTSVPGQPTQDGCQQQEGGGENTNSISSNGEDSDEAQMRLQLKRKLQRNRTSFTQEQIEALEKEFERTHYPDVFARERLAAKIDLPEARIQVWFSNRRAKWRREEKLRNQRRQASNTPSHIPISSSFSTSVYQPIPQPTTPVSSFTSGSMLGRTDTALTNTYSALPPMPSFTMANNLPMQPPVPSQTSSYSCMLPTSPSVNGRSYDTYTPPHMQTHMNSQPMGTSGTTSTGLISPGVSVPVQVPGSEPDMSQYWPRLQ
# Procedure, shortened: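 Fluorescent RT-PCR products separated by capillary electrophoresis report PAX6-linked promoter mRNA in HepG2 cells 24 h post-dose. Curves fitted bidirectionally, DMSO as negative control.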
# [19] = ATG_TAL_CIS: Attagene CIS-FACTORIAL HepG2 Assay for human TAL Basal Promoter (AID 2282966); details: HepG2 Attagene cis-factorial TAL promoter reporter; actives raise or lower the signal;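 further: background control endpoint measuring basal TAL promoter reporter mRNA not a specific factor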
# Procedure, shortened: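 Endogenous transcription-factor activity is sensed in HepG2 cells through transfected cis-promoter reporter constructs. After 24 h dosing, reporter transcripts are quantified by RT-PCR and capillary electrophoresis. Gain or loss of signal is fitted relative to DMSO.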
structure (smiles),measurement,setting,value
CCC(C)OC(=O)N1CCCCC1CCO (stereo not given),outcome,[1],inactive
same,outcome,[2],inactive
same,outcome,[3],inactive
same,outcome,[4],inactive
same,outcome,[5],inactive
same,outcome,[6],inactive
same,outcome,[7],inactive
same,AC50,[8],20.7 µM (active) and 15 µM (active)
same,outcome,[9],inactive
same,outcome,[10],inactive
same,outcome,[11],inactive
same,outcome,[12],inactive
same,outcome,[13],inactive
same,outcome,[14],inactive
same,outcome,[15],inactive
same,outcome,[16],inactive
CCCCCOC(=O)COc1cc(N2C(=O)C3=C(CCCC3)C2=O)c(F)cc1Cl,outcome,[17],inactive
same,outcome,[1],inactive
same,outcome,[2],inactive
same,outcome,[3],inactive
same,outcome,[4],inactive
same,AC50,[5],87.6 µM (active)
same,outcome,[6],inactive
same,outcome,[18],inactive
same,AC50,[8],10.2 µM (active)
same,outcome,[10],inactive
same,outcome,[11],inactive
same,outcome,[12],inactive
same,outcome,[13],inactive
same,outcome,[14],inactive
same,outcome,[15],inactive
same,AC50,[16],26.6 µM (active)
CCCOC(=O)NCCCN(C)C,outcome,[1],inactive
same,outcome,[2],inactive
same,outcome,[3],inactive
same,outcome,[4],inactive
same,outcome,[6],inactive
same,outcome,[7],inactive
same,outcome,[8],inactive
same,outcome,[10],inactive
same,outcome,[11],inactive
same,outcome,[12],inactive
same,outcome,[13],inactive
same,outcome,[15],inactive
same,outcome,[16],inactive
COC(=O)c1ccc(I)cc1S(=O)(=O)NC(=O)Nc1nc(C)nc(OC)n1,outcome,[17],inactive
same,outcome,[1],inactive
same,outcome,[2],inactive
same,outcome,[3],inactive
same,outcome,[4],inactive
same,outcome,[5],inactive
same,outcome,[6],inactive
same,outcome,[7],inactive
same,AC50,[8],50 µM (active)
same,outcome,[10],inactive
same,outcome,[11],inactive
same,outcome,[12],inactive
same,outcome,[13],inactive
same,outcome,[14],inactive
same,outcome,[15],inactive
same,outcome,[16],inactive
same,outcome,[19],inactive
CC(=O)[C@H]1CC[C@H]2[C@@H]3CCC4=CC(=O)CC[C@]4(C)[C@H]3CC[C@]12C,AC50,[1],46.4 µM (active)
same,outcome,[1],inactive
same,outcome,[2],inactive
same,AC50,[4],182 µM (active)
same,outcome,[4],inactive
same,AC50,[5],60 µM (active) and 149 µM (active)
same,outcome,[5],inactive
same,AC50,[6],33.4 µM (active) and 38.9 µM (active) and 117 µM (active)
same,outcome,[6],inactive
same,AC50,[18],24.6 µM (active)
same,outcome,[18],inactive
same,AC50,[8],4.83 µM (active) [middle of 4 runs]
same,outcome,[9],inactive
same,outcome,[11],inactive
same,outcome,[12],inactive
same,AC50,[13],33.4 µM (active) [middle of 4 runs]
same,outcome,[15],inactive
same,outcome,[16],inactive
